The whole screen tested about 53,000 sequences, of which about 3,700 (7%) were called active. Many of the other results were omitted from the sample, so actives are more common in it than they were. Values without a mark were called inactive.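 The calls were made as follows: active = gene knockdowns whose robust z-score for IL-1 alpha signal is at least 2 or at most -2, so actives lie on both sides; inactive = the rest.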

69 sequences from PubChem BioAssay AID1508600 (Functional Genomics Laboratory (NCATS/FGL), 2020) can be followed below.

The assay can be described thus: Components of the Cytosolic LPS Sensing Pathway: Gene Identification via Genome-wide siRNA Screen.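 Also: robust z of the log signal after scaling to non-targeting control siRNA wells of the plate.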 The following applies: RAW264.7 macrophages, IL-1a HTRF, actives lie on both sides, screened at 100 nM (by protocol), cells primed 5 h with Pam3CSK4 first. The gist of the method:
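Mouse macrophage line RAW264.7 is transfected with siRNA (100 nM final), grown 48h, primed with TLR ligand Pam3CSK4 5 h and given intracellular LipidA 24 h. IL-1a in supernatant is read by HTRF and viability by luminescence.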
For GGAAGAAUGUGAUGACUCATT against Zfp11, the z-score was -0.471.

For the sequence GGAAGAAGCAGCAAGAAGATT against Ttc39b, the z-score was -2.16 (active).

Regarding CCUAUAAAGCUCUAAAGGATT against Caprin1, the z-score was 0.115.

Consider GGAAAUGAAGAAAAGUGACTT against Stk32a, for which the z-score was -0.0588.

As to GGACCGAUUCCACUUCAAUTT against Crygd, the z-score was 1.46.

For GGGAACUGUUCCAUCUUGCTT against Olfr606, the z-score is 0.979.

Regarding CCUCGAGUCACCAACAUCGTT against Stt3b, the z-score is -2.46 (active).

On to GGGUUCAUUUCUCAAAAUUTT against Nol7, for which the z-score was -0.831.

For the sequence GCAACAAGUCUGGAGACAATT against Pebp1, the z-score is -0.595.

As for GGCCAGAAGAACUAACAGUTT against Cept1, the z-score was -0.11.

As for GGAGCUCUGGGACAAAUUCTT against Tbx20, the z-score is 1.34.

For GGCCUGCUUCAAACAGUUUTT against Slc1a6, the z-score was 0.648.

Regarding GGACUGUUUUAGAUUACUUTT against Klra4, the z-score is 0.968.

Turning to CCAUAAAUCAUGAACUGGUTT against Sesn3, the z-score was -1.41.

For GGAUUCACACAGAGGUAAATT against Zfp169, the z-score was -0.215.

As for GCCCGUUCCACUUUUGGAGTT against Nedd1, the z-score is 2.2 (active).

With GGCACUGAAGGAGAACCUGTT against Rbbp8nl, the z-score is -0.336.

On to GGGUGCGGAAAUUCAUUAATT against Mpv17l2, for which the z-score is 0.803.

As to GCUAGAGUAGCUUUGGGCATT against Glra3, the z-score was 1.37.

Regarding GGGAGAAAAGGGUCAAAAATT against Marco, the z-score is 0.819.

Regarding GCCCUAUCUACCAUAACACTT against Dok3, the z-score was -2.11 (active).

For the sequence GCAAUCUGUUUAGAGAGAGTT against Slc10a5, the z-score was -1.16.

As to CCAGGUGUACCUUACGUUGTT against Eif4ebp2, the z-score is 1.05.

As for CCCGAGAAUACACCAUCAATT against Rpl31, the z-score is 0.347.

For the sequence GGCAGGUUUGGUAACCAGATT against Fut1, the z-score was 0.559.

Regarding GCCGGAUUGAGAUCUCUAUTT against 1500015L24Rik, the z-score was 0.734.

For GGAGAAUGAGUGGUAUCUGTT against Msh2, the z-score was -1.48.

As for GCUAGAAAAAAAUCAGUUGTT against Eif2a, the z-score was 0.6.

Turning to GGAAAGAAUCCACUUGCAUTT against Xkr5, the z-score was -1.35.

Regarding GGUUUGGCAUCUAAAGAGCTT against Olfr1412, the z-score was -2.42 (active).

On to GGAGAACACCAAAAAGGGCTT against Uncx, for which the z-score is -1.26.

In the case of GGAGGUGACUAUCAUUUUUTT against Gng4, the z-score is -0.498.

Take GCUGCAUUCGGUUACCACUTT against Olfml2b: the z-score was 0.677.

CGCAGAUAAUAUCUUUGUCTT against Olfr461: the z-score is 0.389.

In the case of GGUUUUGGAAAAAGUGGAUTT against Chp1, the z-score is -0.867.

For the sequence CCAUCCUCCUACUCGUUAGTT against Vmn1r233, the z-score was 2.03 (active).

In the case of GCUAUAAUGCUGGAGUCAATT against P3h2, the z-score is 0.27.

On to CCAAUGGAACAUUAAGUGATT against Psma1, for which the z-score was -0.485.

Turning to GGAAAAACUCUUCUUCACGTT against Nphs1, the z-score is -0.0272.

For the sequence CAGCAUCUUUGAUUGUCUGTT against Tssc4, the z-score was 2.15 (active).

Take CCCAGGUGAGACCUUUACCTT against Fndc3b: the z-score is -1.76.

For GCAAAAGACCAUCUGAGUGTT against Adig, the z-score is 0.375.

Take GCAAGGAAGGAUAUUACACTT against Mmp24: the z-score is 1.34.

Take CCAGAUUGUCACUUGCUACTT against Skint3: the z-score is 1.25.

As to GCUGUCCUACUGAGCUUGCTT against Gdpgp1, the z-score was -0.0224.

Consider GGAGGAUCUUUCAAAGAGATT against Egfl8, for which the z-score was 0.763.

For GCUGGAAUACGGAAAAUGGTT against Gbe1, the z-score was -1.56.

In the case of GGCCUCCUAACAAUUCAGCTT against Foxp1, the z-score was 0.0693.

Consider GGGAUCGUCCAGAUCUAAUTT against Apobec3, for which the z-score was -0.982.

With CCCUAUCCUGUUCAUCUCUTT against Gpr50, the z-score was 2.83 (active).

Consider GCGGCUACGUGUUUGACUATT against Csnk1g2, for which the z-score is -0.735.

GCCAAUCGUAACUUGCUAATT against Arhgap19: the z-score is 0.865.

On to GGCAAUGAGUUCUGGAGUGTT against Capn8, for which the z-score is -0.928.

On to GGAGCGAAGUGAUGAAUAATT against Prph2, for which the z-score was 0.0677.

Regarding GGGAAAGUGUGUAAUAAAUTT against Egflam, the z-score was -0.774.

Regarding GGGAGUUUUUAUAUGGUUUTT against Ybey, the z-score was 1.27.

For GGAGAGGUGGUAUUGUUGGTT against Olfr1297, the z-score is 0.29.

With CCAUUAUGGACAAUAAGAGTT against Rnf8, the z-score was 0.396.

For GCCUGUGCCUUUUGAAUUCTT against Brox, the z-score was -0.0201.

As to GGAGUGUGUAUGGAAAAUATT against Tll1, the z-score was 0.0134.

Turning to GGUGUCCACAUUAAAUUACTT against Foxb1, the z-score was 2.21 (active).

With GCCACAUGGUUAAUAAGAGTT against Postn, the z-score is -1.5.

Turning to CGGCUCGUACACAUGUGAATT against Creld2, the z-score is 0.199.

As for GGGCCAUAAGAUCUGUACUTT against Ccl24, the z-score was 0.472.

For GCCUAUUCACCAAAUCACATT against Frrs1, the z-score is 0.408.

As to GCACAAACUUAUGCUCUUUTT against Klrc3, the z-score is -1.76.

In the case of GGUGGAAUUUUCAACUUACTT against Nkx3-1, the z-score is 5.36 (active).

Take GGUGUCACCAUUUCAGUGGTT against Lbp: the z-score is 0.703.

Regarding GCAUGUGCUAUAAUGAUCATT against Gm5444, the z-score is 0.256.
